# This is a sample that favours compounds with a hit; in the whole collection about 3.1% have one here.
# RGS4 inhibitor – human RGS4 inhibition | Transcreener GDP fluorescence polarization, RGS4-accelerated GTP hydrolysis | 390,000 compounds, 0.039% hits | Potency, µM (series often up to 114 µM), for inactives: top-dose activity change, negative = inhibition, hits mostly inhibitors; active means well fitted inhibition curve with a large enough effect; inconclusive means small, poorly fitted or top-dose-only effect; inactive means no such curve, though single readings can be large or run the other way; further: potency means the concentration at half of the fitted maximal effect; on the % scale 0 is the no-effect control and ±100 the full control effect; nearly all actives have a fitted effect of over 75% in size
#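 MLSMR compounds (23 nl, pin-transferred) preincubated 10 min at room temperature with a 500nM (2x) first reagent, then RGS4 at 900nM (2x) plus Transcreener GDP mix added; fluorescence polarization (620/688 nm) read before and after 90 min at 30 °C.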
# D3 antag – antagonists of human D3 dopamine receptor; P35462; D3R cells, DiscoveRx beta-arrestin luminescence, antagonist mode; stronger effect = lower value; max response, negative = inhibition, %; 360,000 compounds, 2.5% hits; AID 652054; in the data active means max response below about -50%; inconclusive means no clear call, values can overlap the other calls; further: on the % scale 0 is the no-effect control and ±100 the full control effect
# Target sequence (P35462 whole entry, looked up): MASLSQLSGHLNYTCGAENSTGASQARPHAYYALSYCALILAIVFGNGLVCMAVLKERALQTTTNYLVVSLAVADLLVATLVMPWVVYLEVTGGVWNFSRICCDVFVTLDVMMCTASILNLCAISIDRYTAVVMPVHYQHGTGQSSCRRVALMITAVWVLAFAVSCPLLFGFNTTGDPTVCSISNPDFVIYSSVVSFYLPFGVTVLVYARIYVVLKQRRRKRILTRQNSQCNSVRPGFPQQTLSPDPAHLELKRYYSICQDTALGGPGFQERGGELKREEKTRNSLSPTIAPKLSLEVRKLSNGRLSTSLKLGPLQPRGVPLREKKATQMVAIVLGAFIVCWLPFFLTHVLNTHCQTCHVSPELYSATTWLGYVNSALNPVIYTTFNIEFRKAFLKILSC
#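 Cells expressing the human receptor were seeded at 1500 cells/well, incubated overnight at 37 degrees C in 5% CO2, then exposed to library compounds with dopamine controls for 90 minutes at 37 degrees C before luminescent detection.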
# D3 ag – D3 dopamine receptor (human) agonism. 410,000 compounds, 0.58% hits. AID 652048. D3R DiscoveRx beta-arrestin cells, luminescence, 90 min. P35462. max activation, %; in the data active means max activation above about 30%; further: 0% is about no effect
#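 Cells at 1500/well, incubated overnight, then treated with pinned compounds (dopamine as control) for 90 min at 37 degrees C. DiscoveRx reagent added for 30 - 60 minutes at room temperature; luminescence read.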
# uPA surface inh – cell surface uPA generation inhibition; cell surface uPA generation assay, qHTS; Potency, µM (doses to about 38.3 µM), for the others: at the highest dose activity change, negative = inhibition, actives largely listed as inhibitors; 330,000 compounds, 0.31% hits; active means well fitted inhibition curve with a large enough effect; inconclusive means small, poorly fitted or top-dose-only effect; inactive means no such curve, though single readings can be large or run the other way; tested in mouse RAW 264.7 cells; further: potency means the concentration at half of the fitted maximal effect; on the % scale 0 is the no-effect control and ±100 the full control effect; nearly all actives have a fitted effect of over 55% in size
# * marks the source's active call; other numbers are inactive results; ? = inconclusive; · = not tested or not shown; [ ] = another dose, or the depositor's remark.
SMILES,RGS4 inhibitor,D3 antag,D3 ag,uPA surface inh
COc1ccc(OCCn2c(CCNC(=O)C3CCCCC3)nc3ccccc32)cc1,-13.2%,·,·,·
O=C(O)C(Cc1ccc(O)cc1)N1C(=O)c2c(Cl)c(Cl)c(Cl)c(Cl)c2C1=O (configuration not stated),7.3%,-21.6,-1.3,0.9%
COCC1CCN(Cc2cn(-c3ccccc3F)nc2-c2cc(C)sc2C)CC1,1.4%,-84.2*,-30.4,-1.3%
C/C=C/c1ccc(OCCN2CCc3ccccc3C2)c(OC)c1,-31.0%,-75.8*,-20.0,0.6%
O=C1c2ccccc2C(=O)N1Cc1cc(Cl)c(O)c([N+](=O)[O-])c1,-14.9%,-8.2,-7.1,9.7%
N#Cc1ccccc1Cn1c(=O)n(CCCCC(=O)NCc2ccc3c(c2)OCO3)c(=O)c2ccccc21,9.0%,·,4.1,·
CCc1cc(SC#N)cc(C)c1NC(=O)CCl,-9.3%,-56.3*,-6.8,-6.6%
CCOC(=O)c1ccc(NC(=O)Cn2ncc(Cl)c(Cl)c2=O)cc1,-44.7%,?,-6.3,-12.3%
Cc1cccc(C(=O)O/N=C(\N)c2cccc([N+](=O)[O-])c2)c1,26.6%,-29.0,-14.6,·
O=c1cc(CN2CCCCCC2)nc2sccn12,-15.2%,-5.1,-5.5,-1.9%
Cc1ccc(NC(=O)CN2C(=O)c3ccccc3Sc3ccc(C(=O)N4CCCC4)cc32)cc1,-24.5%,·,7.7,·
CC(C)CCN1CCN(Cc2cccc(C(F)(F)F)c2)CC1CCO (configuration not stated),-9.5%,-112.4*,-18.6,9.2%
CC(C)NC(=S)N/N=C1\CCCCc2ccccc21,1.0%,1.9,-4.0,9.3%
COc1ccc(C(CNC(=O)COc2ccc(Br)cc2F)N2CCCC2)cc1 (configuration not stated),3.6%,-76.2*,-35.5,-1.1%
O=C(NC1CCCCC1)c1ccc(S(=O)(=O)N2CCCCC2)cc1,5.1%,14.2,-1.3,-3.6%
CN(Cc1nc2ccccc2c(=O)[nH]1)C(=O)c1cc(C2CC2)nn1-c1ccccc1,13.8%,-59.7*,2.3,19.5%
CCOC(=O)c1cc(-c2ccccc2)nn1CCC#N,18.9%,5.7,-1.8,-8.8%
COc1ccc(/C=N/Nc2cc(C)nc(N3CCOCC3)n2)cc1,-15.2%,22.9,32.0*,3.5%
CCOc1ccc(-c2csc(NC(=O)c3cccc(N4C(=O)CCC4=O)c3)n2)cc1,-11.6%,29.3,14.7,-2.2%
CCC(=O)Nc1sc2c(c1C#N)CCC2,-6.0%,-5.9,-6.4,2.2%
COc1cc2c(c(OC)c1OC)-c1c(cc3c(c1O)OCO3)C[C@@H](C)[C@@H](C)C2,-0.3%,-11.3,-11.9,11.2µM*
Cc1nc2nc(C)c(CCC(=O)NCCc3ccccc3)c(C)n2n1,3.8%,·,3.9,·
Cc1cc(C)c2c(CN3CCN(C/C=C/c4ccccc4)CC3)cc(=O)oc2c1,-9.8%[56.9 µM],-64.2*,-1.6,2.0%
CC(C)C[C@H]1CNC(=S)N1C[C@H]1CCCN1C[C@H](Cc1ccccc1)N1C[C@H](Cc2ccc(O)cc2)N(CC2CCCCC2)C1=S,·,21.0,12.6,·
O=C(CSc1nnc(-c2ccco2)o1)NC(=O)C1COc2ccccc2O1 (configuration not stated),30.8%,-55.3*,3.3,4.4%
SMILES,RGS4 inhibitor,D3 antag,D3 ag,uPA surface inh
Cc1ccc(-c2csc(N/N=C/c3ccco3)n2)cc1,-32.5%,7.4,0.6,·
O=C(NNC1CCN(Cc2ccccc2)CC1)c1ccccc1,-20.5%,-14.3,-7.4,-0.7%
Cc1cccc(-c2nc3ccccc3c(=O)n2NC(=O)c2cccs2)c1,22.6%,-8.0,-1.6,1.5%
CC(=O)c1ccc(NC(=O)CCc2c(C)nn(-c3ccc4nncn4n3)c2C)cc1,-2.1%,·,9.4,·
Cc1cc(C(=O)CCl)c(C)n1CCc1ccc(Cl)cc1,-28.3%,-68.8*,-17.1,-15.5%
Cc1ccc(-c2nc3ccccc3c(=O)n2NC(=O)c2cccs2)cc1,-0.4%,-51.0*,3.0,1.5%
O=C1C=C(NCc2ccccc2)c2ccccc2C1=O,-52.3%,-70.7*,-14.0,-2.0%
Cn1c(=O)[nH]c2cc(-c3noc(-c4ccc(F)cc4)n3)ccc21,-3.2%,·,6.8,·
COc1cccc(C(=O)N2CCN(Cc3cc(Br)ccc3OC)CC2)c1,?,-83.6*,-1.2,-3.4%
COc1cc(C2c3cc4c(cc3OC(Nc3ccc(C(=O)O)cc3)C2C)OCO4)cc(OC)c1OC (configuration not stated),-19.6%,111.7,32.7*,-12.3%
CCOc1ccc(OCC(=O)NCCS(=O)(=O)N2CCN(c3ccccc3F)CC2)cc1,-4.6%,·,7.2,·
CN(C)CCC(=O)C(Cc1ccccc1)c1ccccc1 (configuration not stated),?,-111.8*,-12.7,-12.5%
COc1ccc(COCC(O)CN2CCc3ccccc3C2)cc1OC (configuration not stated),5.5%,-60.6*,-35.9,-1.5%
COc1cccc(CNC(=O)Cc2c(C)c3cc4c(C)coc4cc3oc2=O)c1,14.5%,·,5.9,·
